The nature of assay [1]: qHTS for Inhibitors of the Functional Ribonucleoprotein Complex (vRNP) of Lassa (LASV) Arenavirus: LASV Primary Screen - GLuc reporter signal (AID 1347082; calls by dose curve; tested in HEK293 reporter line; note: nearly all actives have a fitted effect of over 60% in size; for activity change, negative = inhibition: series mostly up to about 57 µM).
Assay [2] is described as follows: qHTS for Inhibitors of the Functional Ribonucleoprotein Complex (vRNP) of Lassa (LASV) Arenavirus: Viability assay - alamar blue signal for LASV Primary Screen (AID 1347083; calls by dose curve; tested in HEK293 reporter line; note: nearly all actives have a fitted effect of over 80% in size; for activity change, negative = reduced viability: series mostly up to about 57 µM). For orientation: In qHTS, concentration-response curves come from the screen itself.
Assay [3] in a line: qHTS for Inhibitors of the Functional Ribonucleoprotein Complex (vRNP) of Lymphocytic Choriomeningitis Arenaviruses (LCMV): Viability assay - alamar blue signal for LCMV Primary Screen (AID 1347085; calls by dose curve; tested in HEK293 reporter line; note: nearly all actives have a fitted effect of over 80% in size; for activity change, negative = lower viability: series mostly up to about 57 µM).
Assay [4] addresses Nucleoprotein (Lymphocytic choriomeningitis virus (strain Armstrong)) (UniProt P09992). The assay can be described thus: qHTS for Inhibitors of the Functional Ribonucleoprotein Complex (vRNP) of Lymphocytic Choriomeningitis Arenaviruses (LCMV): LCMV Primary Screen - GLuc reporter signal (AID 1347086). For activity change, negative = inhibition: series mostly up to about 57 µM. Note: nearly all actives have a fitted effect of over 70% in size.

The structures appear in SMILES notation. Records with an inconclusive call do not appear. A number with no mark means an inactive call. Active and inactive are the calls of the source. Unless noted, calls come from the whole dose curve.
% is set by controls: 0 for no effect and ±100 for the full control effect; potency is the fitted concentration of half-maximal effect.

Nucleoprotein (Lymphocytic choriomeningitis virus (strain Armstrong)), sequence (P09992 whole entry, looked up): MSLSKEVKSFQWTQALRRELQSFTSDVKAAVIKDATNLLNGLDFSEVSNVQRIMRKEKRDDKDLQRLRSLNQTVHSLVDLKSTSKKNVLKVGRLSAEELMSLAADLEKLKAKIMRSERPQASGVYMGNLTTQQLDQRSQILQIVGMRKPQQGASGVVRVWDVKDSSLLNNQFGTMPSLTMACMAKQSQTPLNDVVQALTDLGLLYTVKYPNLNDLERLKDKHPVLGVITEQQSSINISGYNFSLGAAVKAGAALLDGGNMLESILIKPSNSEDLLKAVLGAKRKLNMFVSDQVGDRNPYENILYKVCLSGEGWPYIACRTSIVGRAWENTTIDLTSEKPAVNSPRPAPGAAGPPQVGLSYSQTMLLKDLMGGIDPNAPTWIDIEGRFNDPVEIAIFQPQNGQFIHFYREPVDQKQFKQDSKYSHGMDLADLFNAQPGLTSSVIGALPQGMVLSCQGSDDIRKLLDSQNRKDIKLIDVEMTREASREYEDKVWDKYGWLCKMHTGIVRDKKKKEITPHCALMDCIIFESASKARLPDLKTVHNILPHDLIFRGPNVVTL

Regarding `C=C(C)C(O)COc1c2occc2c(OC)c2ccc(=O)oc12` (stereo not given), the Potency entry in assay [1], in assay [2], in assay [3] and in assay [4] was “inactive” throughout.

With `COc1c2c(nc3ccccc13)OC(C(C)(O)COC(C)=O)C2` (stereo not given), the Potency entry in assay [1], in assay [2], in assay [3] and in assay [4] was “inactive” each time.

On to `Cc1ccc(-c2ccccc2)cc1`, for which the Potency result in assay [1], in assay [2], in assay [3] and in assay [4] was “inactive” throughout.

In the case of `O=c1c(O)c(-c2ccccc2)oc2cc(O)cc(O)c12`, the Potency result in assay [1], in assay [2], in assay [3] and in assay [4] was “inactive” each time.

Take `C=C(C)C1Cc2cc3ccc(=O)oc3cc2O1` (stereo not given): the Potency result in assay [1], in assay [2], in assay [3] and in assay [4] was “inactive” throughout.

With `Oc1cc(O)cc(-c2cc3ccc(O)cc3o2)c1`, the Potency entry in assay [1], in assay [2], in assay [3] and in assay [4] was “inactive” each time.

For `CC/C=C\CCCCCCCCCCOC(C)=O`, the Potency entry in assay [1], in assay [2], in assay [3] and in assay [4] was “inactive” throughout.

For `CCCCCCCCO[C@@H]1O[C@H](CO)[C@@H](O)[C@H](O)[C@H]1O`, the Potency result in assay [1], in assay [2], in assay [3] and in assay [4] was “inactive” in each case.

For `OCC(O)C(O)C(O)CO` (stereo not given), the Potency entry in assay [1], in assay [2], in assay [3] and in assay [4] was “inactive” each time.

`C=CC(=O)Nc1cccc(Nc2nc(NC3CCC(N(C)C)CC3)nc3c2ncn3C(C)C)c1` (stereo not given): the Potency in assay [1] was 2170 nM (active); in assay [2] it was 968 nM (active); in assay [3] it was 544 nM (active); in assay [4], 863 nM (active).

In the case of `CCOc1ccc(O)cc1`, the Potency result in assay [1], in assay [2], in assay [3] and in assay [4] was “inactive” each time.

As for `COC(=O)c1c(C)cc(O)c(C)c1O`, the Potency entry in assay [1], in assay [2], in assay [3] and in assay [4] was “inactive” in each case.

In the case of `C[C@]12CC[C@H](O)CC1=CCC1C2CC[C@@]2(C)C1C[C@@H](O)[C@@H]2O` (stereo not given in full), the Potency result in assay [1], in assay [2], in assay [3] and in assay [4] was “inactive” each time.

For `CC1(C)CC[C@]2(C(=O)O)[C@H](O)C[C@]3(C)C(=CCC4[C@@]5(C)C[C@H](O)[C@H](O)[C@@](C)(CO)C5CC[C@]43C)[C@@H]2C1` (stereo not given in full), the Potency result in assay [1], in assay [2], in assay [3] and in assay [4] was “inactive” each time.

On to `C[C@@H]1C[C@@H]2OC(=O)[C@]3(C)[C@H]2[C@@H](OC3(C)O)[C@]2(C)C(=O)C=C[C@H]12` (stereo not given in full), for which the Potency result in assay [1], in assay [2], in assay [3] and in assay [4] was “inactive” in each case.

Consider `C[C@]12CCC3=C4CCC(=O)C=C4CC[C@@H]3[C@H]1CC[C@@]2(O)CC#N`, for which the Potency entry in assay [1], in assay [2], in assay [3] and in assay [4] was “inactive” each time.

With `C/C=C(/C)C(=O)O[C@H]1CC(C)=CC(=O)[C@@]2(C)CC[C@@](O)(C(C)C)[C@H]12`, the Potency entry in assay [1], in assay [2], in assay [3] and in assay [4] was “inactive” each time.

As to `Cc1nc(C(N)=O)nc2ccccc12`, the Potency result in assay [1], in assay [2], in assay [3] and in assay [4] was “inactive” each time.

Turning to `C=C1CC[C@H](O)C/C1=C/C=C1\CCC[C@]2(C)[C@@H]([C@H](C)CCC(O)C(C)(C)O)CC[C@@H]12` (stereo not given in full), the Potency entry in assay [1], in assay [2], in assay [3] and in assay [4] was “inactive” in each case.

Regarding `CC(=O)OCC=C(C)C`, the Potency result in assay [1], in assay [2], in assay [3] and in assay [4] was “inactive” each time.

Regarding `C=C(C)C(O)CC/C(C)=C/Cc1c(O)ccc(C(=O)/C=C/c2ccc(O)cc2)c1O` (stereo not given), the Potency entry in assay [1], in assay [2], in assay [3] and in assay [4] was “inactive” throughout.

`Cc1ccc(C(C)(C)O)cc1`: the Potency result in assay [1], in assay [2], in assay [3] and in assay [4] was “inactive” each time.

Consider `CC(C)(O)[C@@H]1Cc2c(ccc3ccc(=O)oc23)O1`, for which the Potency entry in assay [1], in assay [2], in assay [3] and in assay [4] was “inactive” in each case.

For the compound `C[C@@H]1C[C@H]2[C@@H]3C[C@H](F)C4=CC(=O)C=C[C@@]4(C)[C@]3(F)[C@H](O)C[C@]2(C)[C@@]1(O)C(=O)CO`, the Potency result in assay [1], in assay [2], in assay [3] and in assay [4] was “inactive” in each case.

`c1ccc(C(NCc2cccnc2)(c2ccccc2)c2ccccc2)cc1`: the Potency result in assay [1], in assay [2], in assay [3] and in assay [4] was “inactive” in each case.

As for `CC/C=C\CCOC(C)=O`, the Potency entry in assay [1], in assay [2], in assay [3] and in assay [4] was “inactive” each time.

With `c1ccc(-c2ccncc2)cc1`, the Potency result in assay [1], in assay [2], in assay [3] and in assay [4] was “inactive” each time.

For `CCC/C=C/CO`, the Potency entry in assay [1], in assay [2], in assay [3] and in assay [4] was “inactive” throughout.

As for `C[C@]12O[C@H](C[C@@]1(O)C(=O)O)n1c3ccccc3c3c4c(c5c6ccccc6n2c5c31)CNC4=O`, the activity change, negative = inhibition in assay [1] was -19.8% [at 5.82 µM]; in assay [4], 25.9% [at 5.82 µM]. Moreover, in assay [2], the activity change, negative = reduced viability is -37.8% [at 5.82 µM]. For the same compound, the activity change, negative = lower viability in assay [3] is 6.16% [at 5.82 µM].

`CC(C)=CCc1c(O)cc2c(c1O)C(=O)CC(c1ccccc1)O2` (stereo not given): the Potency entry in assay [1], in assay [2], in assay [3] and in assay [4] was “inactive” in each case.

The record behind these values is PubChem BioAssay (NCATS).
